From PubChem BioAssay AID651784 (National Center for Advancing Translational Sciences (NCATS), 2012) come the findings set out here.

Each structure is given as a SMILES string. Records with an inconclusive call do not appear. Activity calls are given as the source filed them. The call rests on the fitted dose curve; in most records, active means well fitted inhibition curve with a large enough effect; inconclusive means small, poorly fitted or top-dose-only effect; inactive means no such curve, though single readings can be large or run the other way.
Potency means the concentration at half of the fitted maximal effect.

This experiment can be described thus: Acumen qHTS Assay for Inhibitors of the mTORC1 Signaling Pathway in MEF (Tsc2-/-, p53-/-) Cells: Hit Validation.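 Further: phospho-rpS6 Ser235/236 immunofluorescence normalized to propidium iodide cell count; nearly all actives have a fitted effect of over 65% in size.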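 On activity change, negative = inhibition: cells exposed to compound for 24 hours; plate controls were DMSO for no effect and 7.5 nM rapamycin control for full effect.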 As to conditions: Acumen imaging; activity change, negative = inhibition: at 37.3 µM (top of the series). A general note: In qHTS, concentration-response curves come from the screen itself.
For `CCS(=O)(=O)c1ncc(Cl)c(C(=O)NCc2ccc(OC)cc2)n1`, the Potency is 6.56 µM (active).

Take `COc1ccc(-c2nc(S(=O)(=O)c3ccc(Cl)cc3)c(N3CCCCCC3)o2)cc1`: the activity change, negative = inhibition came out at 2.12%.

As for `COc1ccccc1NC(=O)c1sc(-c2ccc(Cl)cc2)cc1N`, the activity change, negative = inhibition came to 1.3%.

`CCOc1ccc(CNC(=O)c2ccccc2NC(=O)c2nsc3ccccc23)cc1`: the activity change, negative = inhibition was -112%.

As for `COc1ccc(Cn2c(C(=O)O)c(CNCc3ccc(SC)cc3)c3ccc(OC)cc32)cc1`, the activity change, negative = inhibition is -12.2%.

For `CCOc1c(Br)cc(C2CC(=O)Nc3cc4c(cc32)OCO4)cc1OC` (stereo unspecified), the activity change, negative = inhibition is -47.7%.
